PHOSPHO1 inh – blocks human PHOSPHO1 phosphatase activity; recombinant PHOSPHO1, absorbance phosphatase assay; inhibition, % at 13.3 µM; hit rate 1.1% among 290,000; in the data active = inhibition above about 60%
Rpn11 block – inhibitors of human proteasome Rpn11; human 26S proteasome, Ub4-pepOG fluorescence polarization; 20S core pre-blocked with epoxomicin; inhibition, % at 20 µM; hit rate 0.59% among 360,000; AID 588493;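 active = inhibition at 20 µM, scaled to each plate's controls, above about 33%, limit read from the data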
TPT1 inh – blocks Candida albicans tRNA 2'-phosphotransferase. recombinant caTPT1, FP RNA substrate dephosphorylation. inhibition, % at 5 µM. hit rate 0.81% among 300,000. AID 1962;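 active = inhibition above the mean of all tested compounds plus 3 SD, set per screening campaign, cut at about 24% in these data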;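 note: plate controls were DMSO alone for no effect and ferristatin control at 100 nM for full effect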
Fh CTSL1 inh – cathepsin L1 inhibition, PFM18AAP counter-screen. recombinant F. hepatica cathepsin L1, Z-Leu-Arg-MCA fluorescence. hit rate 0.49% among 300,000. AID 1906. inhibition, % at 5.96 µM;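 active = inhibition above the mean of all tested compounds plus 3 SD, set per screening campaign, cut at about 17% in these data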;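 note: 0% = plate median of test compound wells and 100% = 1 µM Z-Phe-Ala-diazomethylketone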
NRP1-CendR mod – NRP-1/CendR interaction modulation; O14786; FAM-RPARPAR peptide binding to NRP-1, fluorescence polarization; inhibition, % at 25 µM; hit rate 0.85% among 360,000;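 active = inhibition or corrected inhibition above about 18%, plus a signal ratio from 0.5 to 1.5, limit read from the data, passing the limit was not always enough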
HNF4A DNA FP – change in binding of human HNF4 alpha to DNA; P41235; HNF4a-FITC DNA binding, fluorescence polarization, 1 h; activity change, % at 10 µM; hit rate 0.3% among 360,000; in the data active = activity change above about 30%, passing the limit was not always enough
Target sequence (P41235 whole entry, looked up): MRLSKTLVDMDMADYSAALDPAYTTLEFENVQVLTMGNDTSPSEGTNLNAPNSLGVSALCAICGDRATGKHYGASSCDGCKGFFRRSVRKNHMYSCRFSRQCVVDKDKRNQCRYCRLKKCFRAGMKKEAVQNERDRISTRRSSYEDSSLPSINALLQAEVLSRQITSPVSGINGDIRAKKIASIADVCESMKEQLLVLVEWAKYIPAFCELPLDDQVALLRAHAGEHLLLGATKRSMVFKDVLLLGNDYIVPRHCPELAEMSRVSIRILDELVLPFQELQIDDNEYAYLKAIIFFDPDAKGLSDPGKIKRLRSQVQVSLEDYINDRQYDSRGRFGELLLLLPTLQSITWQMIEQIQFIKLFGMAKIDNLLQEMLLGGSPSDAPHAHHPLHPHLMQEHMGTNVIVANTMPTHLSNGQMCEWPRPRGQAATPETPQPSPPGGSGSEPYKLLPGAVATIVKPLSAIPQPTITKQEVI
TPT1 inh confirm – TPT1 (C. albicans) inhibition, confirmation; shares compounds with TPT1 inh; recombinant caTPT1, fluorescence polarization, RNase T1 coupled; inhibition, % at 5 µM; hit rate 74% among 2,400; AID 2149;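 active = inhibition above the primary screen limit, the mean inhibition of all tested compounds plus 3 SD, cut at about 25% in these data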
RNase T1 inh – counter-screen for TPT1 inhibitors: inhibitors of Aspergillus oryzae RNase T1; AID 2153; inhibition, % at 5 µM; hit rate 83% among 2,400; RNase T1 cleavage, fluorescence polarization, 1536-well; shares compounds with TPT1 inh;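 active = inhibition above the solvent-only control well mean plus 3 SD, limit set per screening run, cut at about 23% in these data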;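 note: plate controls were DMSO wells with enzyme for no effect and wells without RNase T1 for full effect; inhibitors block cleavage so intact labeled substrate keeps polarization high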
Target sequence (P00651 whole entry, looked up): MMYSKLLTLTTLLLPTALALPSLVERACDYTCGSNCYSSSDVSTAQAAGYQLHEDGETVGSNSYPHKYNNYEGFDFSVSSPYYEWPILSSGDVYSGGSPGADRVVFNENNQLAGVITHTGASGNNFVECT
Rpn11 confirm – Rpn11 inhibition confirmation, single concentration; inhibition, % at 20 µM; purified human 26S proteasome, Ub4-pepOG fluorescence polarization; proteasome pretreated with epoxomicin; shares compounds with Rpn11 block; hit rate 29% among 1,900
MMP-2 counter – blocks human MMP-2, flagging nonselective RPN11 hits; shares compounds with Rpn11 block; recombinant MMP-2, FRET peptide cleavage fluorescence; inhibition, % at 20 µM; hit rate 4% among 1,900;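 note: human MMP-2 activated beforehand with APMA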
Thrombin inh – blocks bovine thrombin, flagging nonselective RPN11 hits; shares compounds with Rpn11 block; bovine thrombin cleavage of Ub4-pepOG, fluorescence polarization; inhibition, % at 20 µM; hit rate 13% among 1,900;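 active = mean inhibition at least 40% at 20 µM, or signal 3 deviations below plate average, so some actives read negative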;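 note: plate controls were thrombin with DMSO for no effect and buffer wells lacking thrombin for full effect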
HNF4A confirm – change in binding of human HNF4 alpha to DNA, retest. hit rate 99% among 210. activity change, % at 12.5 µM. HNF4A-FITC DNA binding, fluorescence polarization, 1 h. shares compounds with HNF4A DNA FP; call rule not given here
Numbers without * were called inactive. Most compounds without a hit are left out; they make up all but 3.3% or so of the library. Cut-off read from the data, not from the text of the source, unless noted: active = inhibition above about 40%; inactive = the rest.

Screening CCOC(=O)c1c(NC(=S)Nc2ccc(Cl)cc2)sc2c1CCN(C)C2 returned PHOSPHO1 inh -13, TPT1 inh 91*, Fh CTSL1 inh -1, NRP1-CendR mod 127, HNF4A DNA FP 58*, TPT1 inh confirm 88*, RNase T1 inh 91* and HNF4A confirm 83*.
`COC(=O)CCCC1=CC2=C(c3ccccc3)C(=O)C(C)(OC(=O)C3CCCC3)C(=O)C2=CN1C1CCCCC1` (centres undefined) gave PHOSPHO1 inh 35, Rpn11 block -2, TPT1 inh 1, Fh CTSL1 inh 3, NRP1-CendR mod 1 and HNF4A DNA FP -3.
Screening COc1ccc(-c2cc(C(=O)Nc3ccccc3SC)no2)cc1 returned PHOSPHO1 inh 1, Rpn11 block 2, TPT1 inh -4, Fh CTSL1 inh 2, NRP1-CendR mod 4 and HNF4A DNA FP -1.
For O=C1/C(=C/c2ccco2)CCc2ccccc21 the results were PHOSPHO1 inh -2, Rpn11 block 7, TPT1 inh 6, Fh CTSL1 inh 12, NRP1-CendR mod -20 and HNF4A DNA FP 5.
Screening CSc1nnc(C)c(/C=C/Nc2ccc(C)cc2)n1 returned PHOSPHO1 inh 14, TPT1 inh 156*, Fh CTSL1 inh 5, NRP1-CendR mod -167, HNF4A DNA FP 53*, TPT1 inh confirm 134*, RNase T1 inh 128* and HNF4A confirm 88*.
For O=C(N/N=C/c1ccccc1C(F)(F)F)c1ccc2nc[nH]c2c1 the results were PHOSPHO1 inh 4, Rpn11 block 5, TPT1 inh 1, Fh CTSL1 inh -2, NRP1-CendR mod -2 and HNF4A DNA FP 0.
COc1ccc(-n2c(C)cc(/C=C3\SC(=S)NC3=O)c2C)cc1 was read as PHOSPHO1 inh 24, Rpn11 block 45*, TPT1 inh 30*, Fh CTSL1 inh 2, NRP1-CendR mod -73, HNF4A DNA FP 40*, TPT1 inh confirm 24*, RNase T1 inh 36*, Rpn11 confirm 34, MMP-2 counter 22, Thrombin inh 12 and HNF4A confirm 59*.
Cc1cccc2sc(NC(=O)C3CCCN(S(=O)(=O)c4cccc5nonc45)C3)nc12 (centres undefined) was read as PHOSPHO1 inh -8, Rpn11 block 58*, TPT1 inh 43*, Fh CTSL1 inh 2, NRP1-CendR mod -36, HNF4A DNA FP 21, TPT1 inh confirm 39*, RNase T1 inh 49*, Rpn11 confirm 41*, MMP-2 counter -27 and Thrombin inh -19.
Screening COc1ccc(/C=C2\C(=O)NC(=S)N2C(=O)c2ccc(F)cc2)cc1 returned PHOSPHO1 inh -50, Rpn11 block active, TPT1 inh 148*, Fh CTSL1 inh 5, NRP1-CendR mod -140, HNF4A DNA FP 72*, TPT1 inh confirm 156*, RNase T1 inh 145*, Rpn11 confirm active, MMP-2 counter 12 and Thrombin inh active.
O=C(CSc1ncnc2scc(-c3ccccc3)c12)N1CCN(Cc2ccc3c(c2)OCO3)CC1 was read as PHOSPHO1 inh -2, Rpn11 block 50*, TPT1 inh 41*, Fh CTSL1 inh 3, NRP1-CendR mod -130, HNF4A DNA FP 46*, TPT1 inh confirm 66*, RNase T1 inh 77*, Rpn11 confirm 34, MMP-2 counter 19, Thrombin inh 21 and HNF4A confirm 37*.
Screening CC1Cc2ccccc2N1C(=O)c1ccc(N2CCCC2)c([N+](=O)[O-])c1 (centres undefined) returned PHOSPHO1 inh 4, Rpn11 block 1, TPT1 inh -2, Fh CTSL1 inh 4, NRP1-CendR mod 18 and HNF4A DNA FP 6.
`Oc1ccccc1/C=N/c1c(-c2ccco2)nc2ccccn12` gave PHOSPHO1 inh 26, Rpn11 block -16, TPT1 inh -5, Fh CTSL1 inh 0, NRP1-CendR mod 5 and HNF4A DNA FP -3.
C=CCOc1c(OC)cc(/C=N/Nc2cccc(C(=O)O)c2)c(Br)c1Br was read as PHOSPHO1 inh 6, Rpn11 block 5, TPT1 inh 3, Fh CTSL1 inh 3, NRP1-CendR mod -8 and HNF4A DNA FP -10.
`CC(C)OC(=O)c1nn2c(C(F)(F)F)cc(-c3ccc(Br)o3)nc2c1Br` gave PHOSPHO1 inh 25, Rpn11 block 34, TPT1 inh 2, Fh CTSL1 inh 1, NRP1-CendR mod -8 and HNF4A DNA FP 0.
`O=C1NC(=S)N(C(=O)c2ccc(F)cc2)/C1=C/c1ccccc1` gave PHOSPHO1 inh -21, TPT1 inh 110*, Fh CTSL1 inh 6, NRP1-CendR mod -218, HNF4A DNA FP 78*, TPT1 inh confirm 108*, RNase T1 inh 116* and HNF4A confirm 89*.
`CCC(=O)N(CCC(c1ccco1)c1ccccc1OC)Cc1cccs1` (centres undefined) gave PHOSPHO1 inh 9, Rpn11 block 9, TPT1 inh 6, Fh CTSL1 inh 2, NRP1-CendR mod -6 and HNF4A DNA FP 4.
For O=[N+]([O-])c1ccc(N2CCCCC2)s1 the results were PHOSPHO1 inh 14, Rpn11 block 54*, TPT1 inh 35*, Fh CTSL1 inh 3, NRP1-CendR mod -55, HNF4A DNA FP 25, TPT1 inh confirm 34*, RNase T1 inh 46*, Rpn11 confirm 44*, MMP-2 counter 6 and Thrombin inh 35.
`COc1ccccc1/C=C/C=C1N=C(/C=C/c2ccc(Cl)cc2)OC/1=O` gave PHOSPHO1 inh 1, Rpn11 block 60*, TPT1 inh 40*, Fh CTSL1 inh 1, NRP1-CendR mod -90, HNF4A DNA FP 7, TPT1 inh confirm 124*, RNase T1 inh 124*, Rpn11 confirm 11, MMP-2 counter -52 and Thrombin inh 4.
Screening Cc1ccc(CN2CCC[C@]3(N[C@H](c4ccc(C)cc4)[C@@H]4C(=O)N(Cc5ccccc5)C(=O)[C@@H]43)C2=O)cc1 returned Rpn11 block -17, NRP1-CendR mod -9 and HNF4A DNA FP -1.
